Test [1] is described as follows: Quantitative High-Throughput drug screen in 47 multiple myeloma cell lines against the NCATS MIPE library collection: ARD_JJKsccE7 cell viability assay (AID 1918929; further: potency means the concentration at half of the fitted maximal effect). In outline:
(§1)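 qHTS of the MIPE 4.0 collection: 500 myeloma cells/well, 48 h drug exposure at 37C in 5% CO2, then CellTiter-Glo for 5 min at room temperature before luminescence reading.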

The nature of test [2]: Quantitative High-Throughput drug screen in 47 multiple myeloma cell lines against the NCATS MIPE library collection: Karpas620_DSMZ cell viability assay (AID 1918959). Further: nearly all actives have a fitted effect of over 30% in size. Further: potency means the concentration at half of the fitted maximal effect. The gist of the method:
(§2)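 Myeloma cells (500 per well) were exposed to MIPE 4.0 compounds by pin transfer and incubated 48 hours at 37C, 5% CO2. Viability was read as ATP by CellTiter-Glo luminescence, normalised to DMSO (100%) and media-only (0%) wells.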

Test [3] is described as follows: Quantitative High-Throughput drug screen in 47 multiple myeloma cell lines against the NCATS MIPE library collection: KMM1_JCRB cell viability assay (AID 1918960). Further: nearly all actives have a fitted effect of over 30% in size. Further: potency means the concentration at half of the fitted maximal effect. In outline: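 Cell viability inhibition in this qHTS is measured via ATP content (CellTiter-Glo) after 48 h drug exposure at 37 °C. Wells hold 500 cells; DMSO-treated wells define 100% and medium-only wells 0%.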

A short description of test [4]: Quantitative High-Throughput drug screen in 47 multiple myeloma cell lines against the NCATS MIPE library collection: INA6_PLB cell viability assay (AID 1918965; further: nearly all actives have a fitted effect of over 55% in size; further: potency means the concentration at half of the fitted maximal effect). In outline: (§3)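 CellTiter-Glo ATP luminescence gave viability after 48 h compound treatment at 37C of 500 multiple myeloma cells per well. Normalisation used DMSO-only wells as 100% and media-only wells as 0% viability; primary qHTS of approved and investigational drugs.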

Test [5] can be described thus: Quantitative High-Throughput drug screen in 47 multiple myeloma cell lines against the NCATS MIPE library collection: JJN3_DSMZ cell viability assay (AID 1918966; further: nearly all actives have a fitted effect of over 50% in size; further: potency means the concentration at half of the fitted maximal effect). The gist of the method: as §1
Test [6] in a line: Quantitative High-Throughput drug screen in 47 multiple myeloma cell lines against the NCATS MIPE library collection: KMS27_JCRB cell viability assay (AID 1918970). Further: nearly all actives have a fitted effect of over 30% in size. Further: potency means the concentration at half of the fitted maximal effect. The gist of the method: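 KMS27_JCRB myeloma cells, 500 per well, exposed 48 h at 37 C, 5% CO2 to MIPE 4.0 compounds. Viability from ATP by CellTiter-Glo luminescence, normalized to DMSO (100%) and medium-only (0%) wells.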

Test [7] in a line: Quantitative High-Throughput drug screen in 47 multiple myeloma cell lines against the NCATS MIPE library collection: KMS12PE_JCRB cell viability assay (AID 1918972). Further: nearly all actives have a fitted effect of over 30% in size. Further: potency means the concentration at half of the fitted maximal effect. The gist of the method: as §3
Test [8] in a line: Quantitative High-Throughput drug screen in 47 multiple myeloma cell lines against the NCATS MIPE library collection: KMS26_JCRB cell viability assay (AID 1918975). Further: nearly all actives have a fitted effect of over 45% in size. Further: potency means the concentration at half of the fitted maximal effect. The gist of the method:
(§4)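 Luminescent ATP measurement with CellTiter-Glo gives viability, scaled between DMSO-only wells (100%) and media-only wells (0%). Cells, 500 per well, faced library compounds for 48 hours at 37C.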

Test [9] in a line: Quantitative High-Throughput drug screen in 47 multiple myeloma cell lines against the NCATS MIPE library collection: MMM1_PLB cell viability assay (AID 1918976). Further: potency means the concentration at half of the fitted maximal effect; nearly all actives have a fitted effect of over 35% in size. The gist of the method: (§5)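 ATP-based CellTiter-Glo luminescence after 48 h drug exposure (37 °C, 5% CO2) of 500 myeloma cells per well. DMSO-only wells set 100% viability, media-only wells 0%; MIPE 4.0 library added by pin tool.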

Test [10] in a line: Quantitative High-Throughput drug screen in 47 multiple myeloma cell lines against the NCATS MIPE library collection: MOLP8_DSMZ cell viability assay (AID 1918977). Further: nearly all actives have a fitted effect of over 45% in size. Further: potency means the concentration at half of the fitted maximal effect. The gist of the method:
as §5

Test [11] can be described thus: Quantitative High-Throughput drug screen in 47 multiple myeloma cell lines against the NCATS MIPE library collection: JIM3_ECACC cell viability assay (AID 1918963; further: potency means the concentration at half of the fitted maximal effect; nearly all actives have a fitted effect of over 35% in size). The gist of the method: as §2
Test [12] is described as follows: Quantitative High-Throughput drug screen in 47 multiple myeloma cell lines against the NCATS MIPE library collection: JIM1_ECACC cell viability assay (AID 1918964; further: potency means the concentration at half of the fitted maximal effect). In outline: as §1
Test [13] in a line: Quantitative High-Throughput drug screen in 47 multiple myeloma cell lines against the NCATS MIPE library collection: H1112_PLB cell viability assay (AID 1918967; further: nearly all actives have a fitted effect of over 30% in size; further: potency means the concentration at half of the fitted maximal effect). In outline: as §1
Test [14] is described as follows: Quantitative High-Throughput drug screen in 47 multiple myeloma cell lines against the NCATS MIPE library collection: NCIH929_DSMZ cell viability assay (AID 1918978). Further: nearly all actives have a fitted effect of over 35% in size. Further: potency means the concentration at half of the fitted maximal effect. The gist of the method: as §5
Test [15] is described as follows: Quantitative High-Throughput drug screen in 47 multiple myeloma cell lines against the NCATS MIPE library collection: Karpas417_ECACC cell viability assay (AID 1918961). Further: potency means the concentration at half of the fitted maximal effect. As to conditions: Karpas417 myeloma viability, CellTiter-Glo ATP luminescence, 48 h; viability (% of DMSO): at 45.8 µM (top of the series). In outline:
as §3
A general note: In ATP-based viability assays light output follows the ATP content of the culture.

Test [16] in a line: Quantitative High-Throughput drug screen in 47 multiple myeloma cell lines against the NCATS MIPE library collection: Karpas25_ECACC cell viability assay (AID 1918968; further: nearly all actives have a fitted effect of over 35% in size; further: potency means the concentration at half of the fitted maximal effect). The gist of the method:
as §1

Test [17] in a line: Quantitative High-Throughput drug screen in 47 multiple myeloma cell lines against the NCATS MIPE library collection: KMS12BM_JCRB cell viability assay (AID 1918971). The gist of the method: as §4
A short description of test [18]: Quantitative High-Throughput drug screen in 47 multiple myeloma cell lines against the NCATS MIPE library collection: KHM11_PLB cell viability assay (AID 1918962). The gist of the method: as §2
The nature of test [19]: Quantitative High-Throughput drug screen in 47 multiple myeloma cell lines against the NCATS MIPE library collection: KMS21BM_JCRB cell viability assay (AID 1918974). Further: potency means the concentration at half of the fitted maximal effect. As to conditions: ATP luminescence, 48 h; viability: at 45.8 µM (top of the series) unless noted. In outline: as §1
Test [20] can be described thus: Quantitative High-Throughput drug screen in 47 multiple myeloma cell lines against the NCATS MIPE library collection: KMS20_JCRB cell viability assay (AID 1918973). Further: nearly all actives have a fitted effect of over 45% in size. In outline: as §1

Records with an inconclusive call do not appear. Activity calls are given as the source filed them. The call rests on the fitted dose curve; in most records, active means well fitted curve in the direction sought with a large enough effect; inconclusive means small, poorly fitted or top-dose-only effect, or another doubt; inactive means no such curve, though single readings can be large; an effect the other way counts as inactive or inconclusive.

The record followed here is PubChem BioAssay (NCATS).

For `Cc1cc(OCCCc2c(C(=O)O)n(Cc3cccnc3)c3c(-c4c(COc5ccc(N6CCN([S+](C)(=O)[O-])CC6)cc5)nn(C)c4C)cccc23)cc(C)c1Cl`, the Potency entry in test [1], in test [2] and in test [6] was “inactive” in each case. In addition, the Potency in [3] was 9.35 µM (active); in test [4] it was 18.7 µM (active); in test [5], 26.4 µM (active); in [7], 6.62 µM (active); in test [8], 20.9 µM (active); in [9], 14.8 µM (active). Moreover, the Potency in test [10] was 20.9 µM (active).

For `O=C(O)c1c(Cl)c(Cl)c(Cl)c(Cl)c1-c1c2cc(I)c(=O)c(I)c-2oc2c(I)c(O)c(I)cc12`, the Potency was 8.33 µM (active) in test [1]; 14.8 µM (active) in test [2]; 7.43 µM (active) in [11]; 2.35 µM (active) in test [12]; 10.5 µM (active) in test [4]; 5.9 µM (active) in [5]. Moreover, the Potency was 3.32 µM (active) in test [13], 10.5 µM (active) in [7] and 6.62 µM (active) in [14].

With `COc1ccc(-c2coc3cc(O)ccc3c2=O)cc1`, the Potency result in test [1], in test [2], in [15], in [12], in [4] and in test [5] was “inactive” throughout. In addition, the Potency entry in test [13], in [16], in [6], in [7] and in [14] was “inactive” in each case. Further, the Potency in test [10] was 0.0059 µM (active).

Turning to `CN[C@@H](C)C(=O)N[C@H]1CN(C(=O)CC(C)C)CC[C@H]2CC[C@@H](C(=O)NC(c3ccccc3)c3ccccc3)N2C1=O`, the Potency is 7.43 µM (active) in test [1]; 1.18 µM (active) in [2]; 9.35 µM (active) in [11]; 8.33 µM (active) in [4]; 26.4 µM (active) in test [17]; 3.72 µM (active) in test [7]. Also, the Potency result in [10] is “inactive”.

Consider `CC=C(C)C(=O)O[C@H]1C(C)=C[C@]23C(=O)[C@@H](C=C(CO)[C@@H](O)[C@]12O)[C@H]1[C@@H](C[C@H]3C)C1(C)C`, for which the Potency is 11.8 µM (active) in test [1]; 11.8 µM (active) in test [3]; 0.209 µM (active) in [15]; 3.72 µM (active) in [18]; 18.7 µM (active) in test [11]; 0.0066 µM (active) in [4]. Besides, the Potency in test [13] is 0.526 µM (active); in test [6] it was 9.35 µM (active); in test [7], 18.7 µM (active); in test [19], 8.33 µM (active); in test [9] it was 18.7 µM (active).

On to `CC=CCC=CCCC(=O)[C@H]1O[C@@H]1C(N)=O`, for which the Potency was 26.4 µM (active) in [1]; 16.6 µM (active) in test [2]; 11.8 µM (active) in test [12]; 18.7 µM (active) in test [4]; 23.5 µM (active) in test [7]; 14.8 µM (active) in test [10].

For the compound `COc1ccc(-c2nc(N3CCOCC3)c3sc(CN(C)c4ncc(C(=O)NO)cn4)cc3n2)cn1`, the Potency in [1], in test [2], in test [3], in test [12], in [6] and in [7] was 0.001 µM (active) throughout. The Potency in [8] was 0.0264 µM (active). In addition, the Potency entry in [4], in [20] and in [10] was “inactive” each time.

Turning to `COC1CCC(N(C(=O)C2CCC(C)CC2)c2cc(C3=CCCCC3)sc2C(=O)O)CC1` (stereo not drawn), the Potency result in [1], in [2], in test [3], in [12], in test [6] and in [7] was “inactive” each time. The Potency entry in test [20], in [19] and in test [8] was “inactive” in each case. Besides, the Potency in test [4] was 23.5 µM (active).

Take `COc1ccc(-c2oc3c(CC=C(C)C)c(OC4O[C@H](CO)[C@@H](O)[C@H](O)[C@@H]4O)cc(O)c3c(=O)c2OC2O[C@@H](C)[C@H](O)[C@@H](O)[C@@H]2O)cc1` (stereo partly drawn): the Potency was 9.35 µM (active) in test [1]; 11.8 µM (active) in test [2]; 10.5 µM (active) in test [15]; 20.9 µM (active) in [11]; 33.2 µM (active) in [4]; 23.5 µM (active) in test [13]. In addition, the Potency in test [16] is 20.9 µM (active); in test [6] it was 11.8 µM (active); in test [17] it was 18.7 µM (active); in [7] it was 8.33 µM (active); in test [19] it was 9.35 µM (active); in test [8] it was 23.5 µM (active). In [14], the Potency is 29.6 µM (active).
